A selection: hits, their analogues and other compounds. The true share with any hit is near 2.8%.
ATXN2 expr inh: Primary qHTS for Inhibitors of ATXN expression. 360,000 compounds, 0.72% hits. AID 1745845, 2022. Potency, µM (highest dose often 57 µM), for inactives: at the top dose activity change, negative = inhibition, hits mostly inhibitors. HEK-293 ATXN2-luciferase reporter, luminescence, 24 h; further: potency means the concentration at half of the fitted maximal effect; on the % scale 0 is the no-effect control and ±100 the full control effect; nearly all actives have a fitted effect of over 55% in size
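qHTS (up to 57 uM final) was run with 24 h compound exposure of reporter cells at 37 °C. Each well was multiplexed: SteadyGlo luminescence measured ATXN2-luciferase expression after a fluorogenic Gly-Phe-AFC viability readout (25 uM final).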
TGFb inhibitor: qHTS for Inhibitors of TGF-b; Potency, µM (doses to about 46.1 µM), for inactives: top-dose activity, negative = inhibition, usual class: inhibitors; 410,000 compounds, 1.2% hits; HepG2 CAGA-GFP TGF-b/SMAD3 reporter, GFP fluorescence, 18 h; TGF-beta stimulated, 500 pg/mL final; further: potency means the concentration at half of the fitted maximal effect; on the % scale 0 is the no-effect control and ±100 the full control effect; nearly all actives have a fitted effect of over 65% in size
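Inhibition of TGF-beta-driven CAGA-GFP reporter expression in HEPG2 cells is measured by cellular GFP fluorescence after 18 h stimulation with 500 pg/mL recombinant TGF-beta in 1% FBS medium at 37 degrees C.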
HepG2 viability: qHTS for Inhibitors of TGF-b: Cytotox Counterscreen | 410,000 compounds, 0.76% hits | HepG2 CAGA-GFP viability, ATP luminescence, 18 h | Potency, µM (series often up to 46.1 µM), for the others: at the highest dose activity change, negative = cytotoxicity, usual class: cytotoxic; further: potency means the concentration at half of the fitted maximal effect
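HepG2 CAGA-GFP cells (1000/well, DMEM with 1% FBS) received compound, then TGF-beta at 500 pg/mL final, and were incubated 18 hours at 37 degrees C. Viability was read by CellTiter-Glo luminescence. Media-only wells were set as complete cell-killing and DMSO as no toxicity.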
ATXN viability: Viability Counterscreen for Primary qHTS for Inhibitors of ATXN expression | 400,000 compounds, 0.49% hits | Potency, µM (highest dose often 56.7 µM), hits mostly cytotoxic | S2 cells (HEK-293 line with an ATXN2-luciferase reporter) viability, CellTiter-Fluor protease fluorescence, 24 h | AID 651635, 2014; further: potency means the concentration at half of the fitted maximal effect; nearly all actives have a fitted effect of over 40% in size
CtBP-E1A blk: qHTS Assay for Inhibitors of the CtBP/E1A Interaction | AID 651724, 2012 | 340,000 compounds, 0.49% hits | activity change, % (test concentration not listed) | AlphaScreen GST-E1A/His-CtBP binding, 1536-well; hits give low values | CtBP / adenovirus E1A interaction (AlphaScreen); in the data active means activity change below about -65%; inconclusive means mostly about -30% to -63%; further: on the % scale 0 is the no-effect control and ±100 the full control effect
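Steps: dispense buffer (Tris pH 8.0, NaCl 300 mM, TCEP 1 mM, BSA, Tween 20); add 5X protein mix (GST-E1A, His-CtBP, 125 nM each); pin 23 nL compound; 2 h at 37 °C, dark; add 5X beads (50 ug/mL); 1 h; read.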
Six1-Eya2 blk: qHTS Assay for Inhibitors of the Six1/Eya2 Interaction; Homeobox protein SIX1 (Homo sapiens) + Protein phosphatase EYA2 (Homo sapiens), …; AlphaScreen GST-Six1/His-Eya2 binding, biochemical; hits give low values; activity change, % (no concentration beside the values); 360,000 compounds, 0.56% hits; AID 651725, 2012; in the data active means activity change below about -65%; inconclusive means mostly about -30% to -63%; further: on the % scale 0 is the no-effect control and ±100 the full control effect
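Six1/Eya2 binding was read as AlphaScreen signal after compounds were pinned into GST-Six1 plus His-tagged Eya2 (5X stock 250/500 nM) in pH 8.0 Tris/NaCl/TCEP buffer, beads added, then incubated 1 h, 37 C, dark.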
Active calls of the source: *; i = inactive; ? = inconclusive; · = not tested or not shown. Unless noted, the call rests on the fitted dose curve; in most records, active means well fitted curve in the direction sought with a large enough effect; inconclusive means small, poorly fitted or top-dose-only effect, or another doubt; inactive means no such curve, though single readings can be large; an effect the other way counts as inactive or inconclusive.

SMILES | ATXN2 expr inh | TGFb inhibitor | HepG2 viability | ATXN viability | CtBP-E1A blk | Six1-Eya2 blk
NNC(=O)c1ccc(OCC2CC(c3ccc(Cl)cc3)=NO2)cc1 (configuration not stated) | -33.5% | ? | 12.6µM* | i | -11.8 | -8.6
COc1ccccc1NC(=O)c1c(Nc2ccccc2F)sc(C(=O)Nc2cccc(Cl)c2)c1N | ? | 15.8µM* | -36.2% | ? | 2.7 | -9.8
COC(=O)c1cnc(Nc2nc(C(N)c3ccccc3Cl)cs2)nc1C(F)(F)F (configuration not stated) | ? | 17.8µM* | -87.4% | 25.1µM* | -12.3 | -4.9
COc1ccc2[nH]c(C(=O)N/N=C/c3ccc(O)cc3O)cc2c1 | · | 1.6% | 1.0% | i | · | -80.2*
CC1CC(C)CN(CCCNC(=O)c2ccc3c(c2)N(Cc2ccccc2)C(=O)c2ccccc2S3=O)C1 (configuration not stated) | · | ? | -94.2% | 28.2µM* | · | -8.5
COc1cccc(Nc2sc(C(=O)c3ccc(F)cc3)c(N)c2C(=O)NCc2ccc(C)cc2)c1 | · | 14.1µM* | -46.2% | · | · | ·
O=[N+]([O-])c1ccc(C(c2sc3nc(-c4ccco4)nn3c2O)N2CCN(c3cccc(Cl)c3)CC2)cc1 (configuration not stated) | 10.0% | ? | -47.7% | i | · | ·
COc1cc2c(NC3CCN(C)CC3)nc(N3CCCN(C)CC3)nc2cc1OCCOCCN(C)C | · | 18.9% | 26.8% | · | · | ·
CCOc1cc(/C=N/NC(=O)CN(CCc2ccccc2)S(=O)(=O)c2ccc(NC(C)=O)cc2)ccc1O | -22.3% | -28.2% | -19.9% | i | -0.4 | -75.4*
COc1cc(OC)cc(C2=Cc3ccccc3C(CC(C)=O)N2c2ccc(C#CC3(N)CCCCC3)cc2)c1 (configuration not stated) | ? | · | · | 28.2µM* | 5.5 | 6.7
Cn1c(CC(=O)Nc2ccccc2F)nnc1SCC(=O)Nc1ccccc1Br | -1.7% | -1.4% | 11.2µM* | i | -4.0 | 12.3
COc1ccc(C2CC(=O)c3cc(-c4nc(-c5ccc(Cl)cc5)cs4)c(=O)[nH]c3C2)cc1OC (configuration not stated) | -1.3% | 10.9% | -19.6% | i | · | ·
CN(Cc1ccccc1)C(=O)CSc1c2c(nc3ccc(Cl)cc13)CCCC2 | · | ? | 22.4µM* | · | · | ·
CN(C)c1ccc(/C=[N+]2\C(=O)CC(=O)NC2=O)cc1 | · | 1.4% | 0.8% | · | · | ·
O=C(c1n[nH]c2c1CCCC2)N1CCC(n2c(C3CCCO3)nc3ccccc32)CC1 (configuration not stated) | · | · | · | i | · | ·
Cc1ccc(NC(=O)Cn2c(=O)n(CCCCCC(=O)NCc3ccc(F)cc3)c(=O)c3sccc32)cc1C | -4.8% | ? | -25.6% | i | · | ·
O=C1C(Cl)=C(NCCCN2CCOCC2)C(=O)c2ccccc21 | ? | ? | -41.5% | ? | -15.6 | -23.1
COc1cc(OC)c2c(-c3ccccc3)cc(=O)oc2c1C(CCN1CCCC1)c1ccc2c(c1)OCO2 (configuration not stated) | 0.0% | ? | -7.9% | ? | ? | -12.4
CCCCCc1cc(=O)oc2c(C(CCN(CC)CC)c3cc(OC)c(OC)c(OC)c3)c(OC)cc(OC)c12 (configuration not stated) | ? | ? | 17.8µM* | 31.6µM* | -8.5 | -9.7
CC(=O)NC(c1cccc([N+](=O)[O-])c1)c1ccc2cccnc2c1O (configuration not stated) | 3.16µM* | ? | -20.2% | ? | -92.4* | -68.6*
COc1ccc(C(=O)CCN2CCN(c3ccccc3F)CC2)cc1 | -1.7% | ? | -34.8% | i | -3.3 | -4.0
O=C1c2ccccc2C(=O)N1CCC#C/C=C1\c2ccccc2C(=O)N1c1ccccc1 | -15.5% | ? | 0.9% | 28.2µM* | 5.8 | -7.4
Cn1ccc(C(=O)NCC2CCC3(CCN(Cc4cc(F)cc(F)c4)CC3)O2)n1 (configuration not stated) | · | · | · | i | · | ·
N=C(N)c1ccc(N)cc1 | 6.2% | 23.2% | 6.4% | i | 5.7 | 5.4
CCn1c(=O)c2cc(C(=O)N(C)CC(OC)OC)sc2c2ccccc21 | · | 4.0% | -38.7% | i | · | 10.3
SMILES | ATXN2 expr inh | TGFb inhibitor | HepG2 viability | ATXN viability | CtBP-E1A blk | Six1-Eya2 blk
Cc1ccc(-c2nc(-c3ccccn3)no2)cc1[N+](=O)[O-] | ? | -37.4% | -53.8% | i | 1.4 | -7.7
COc1cc(/C=C/CN2CCOc3ccc(C(O)c4cccnc4)cc3C2)ccc1O (configuration not stated) | · | · | · | i | · | ·
Cc1c(C#N)c(NC(=O)CCl)n(Cc2ccccc2)c1C | 10.6µM* | ? | -50.1% | 8.44µM* | -12.2 | -3.5
CN1C(=O)CC(CC(=O)N2CCCCC2CCO)(c2cccc(F)c2)C1=O (configuration not stated) | · | · | · | i | · | ·
O=C(Cc1ccc(F)cc1)Oc1ccc(C(=S)N2CCCC2)cc1 | 4.8% | 9.8% | 1.3% | i | -1.2 | -71.3*
Cc1ccccc1-c1nc2c(=O)n(C)c(=O)nc-2n(C)n1 | · | 0.631µM* | 1.12µM* | · | · | ·
Cc1ccc(S(=O)(=O)NCCc2csc(-c3ccc(Cl)cc3)n2)cc1 | ? | 11.2µM* | -36.4% | i | · | ·
COC(=O)c1ccccc1NC(=O)NCc1ccc2c(c1)CCN2C(=O)c1ccccc1 | 0.0% | ? | -10.6% | ? | · | ·
CCCc1c(C(=O)N/N=C(\C)c2ccccn2)nnn1-c1nonc1N | · | -1.3% | 10µM* | i | ? | ?
COc1ccccc1CN1CCC(n2cc(C(=O)N3CCCCC3)nn2)CC1 | · | · | · | i | · | ·
O=C(Nc1nc(-c2ccccn2)cs1)c1ccc(F)c(S(=O)(=O)N2CCOCC2)c1 | ? | ? | 1.0% | ? | -92.9* | -92.6*
COc1cc(Nc2nc(SCC(=O)c3ccc(Br)cc3)nc3ccccc23)cc(OC)c1 | · | ? | 10µM* | · | · | ·
COc1ccccc1-c1cc2nc(-c3ccccc3)cc(N3CCN(C(=O)c4ccco4)CC3)n2n1 | 12.6µM* | 15.2% | 5.8% | ? | 3.7 | 2.8
Cc1ccc(-c2nc(-c3ccccn3)no2)cc1 | 2µM* | -0.8% | 12.6µM* | i | 12.1 | 4.7
O=C(Nc1cccc2ncccc12)c1ccc([N+](=O)[O-])o1 | 21.1% | 12.6µM* | 12.6µM* | i | 1.3 | -2.1
Cc1ccc(OCc2nc3ccccc3n2Cc2ccccc2Cl)cc1 | -17.9% | ? | -46.6% | i | · | ·

Screens from PubChem BioAssay.
